Bioassay records (PubChem BioAssay)
A selection: hits, their analogues and other compounds. The true share with any hit is near 4%.
Peg3 prom inh: Peg3 promoter activity inhibition; hit rate 1.7% among 360,000; HeLa PEG-Prom luciferase reporter, luminescence, overnight; inhibition, % at 20 µM;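 active = inhibition of at least 50% at 20 µM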
TWEAK-Fn14 inh: inhibitors of TWEAK-Fn14 interaction signaling; TWEAK-stimulated Fn14 reporter cells, luciferase luminescence, 8 h; hit rate 2% among 360,000; inhibition, % at 10 µM; AID 1159606; in the data active = inhibition above about 50%
HIF-2a inh: blocks HIF-2a reporter activity; 786-0 RCC cells HIF-2a reporter, luciferase luminescence, overnight; inhibition, % at 18.8 µM; hit rate 0.72% among 360,000;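 active = inhibition of the luminescence signal of 40% or more relative to plate controls, in a single-dose primary screen at 18.75 µM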
KKLEB tox: reduces viability of KKLEB cystic fibrosis airway cells | activity change (cytotoxicity), % at 5 µM | AID 602141 | hit rate 0.36% among 360,000 | KKLEB CF airway cells viability, ATPlite luminescence, overnight; active compounds read low; cells stimulated with P. aeruginosa culture filtrate;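 active = corrected activity change at or below -50% at 5 µM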
CF NFkB inh: cystic fibrosis NF-kB activation inhibition. KKLEB NF-kB-GFP reporter, PAF-induced, GFP fluorescence overnight. inhibition, % at 5 µM. hit rate 0.86% among 360,000;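 active = at least 50% inhibition at 5 µM, scaled per plate between neutral and stimulator controls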;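 note: PAF is a Pseudomonas aeruginosa culture filtrate used as stimulus; plate controls were PAF-stimulated DMSO wells for no effect and unstimulated DMSO wells for full effect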
TROY signal inh: TROY signaling inhibition. Q293 LMP1-TROYcd NF-kB luciferase reporter, 4 h. inhibition, % at 10 µM. hit rate 0.98% among 360,000;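 active = compounds whose plate-normalised and pattern-corrected inhibition of the luciferase reporter signal at the single screening dose is 50% or more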
Mdm2 MdmX conf: Mdm2/MdmX (human) interaction inhibition, confirmed; shares compounds with HIF-2a inh; SaOS-2 split-luciferase Mdm2/MdmX complementation, luminescence; inhibition, % at 8 µM; hit rate 99% among 740; AID 504601;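 active = mean inhibition of the luminescence signal across two replicates at or above 26 percent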
HIF-2a inh conf: HIF-2a inhibition, single concentration confirmation; shares compounds with HIF-2a inh; 786-0 RCC cells, HIF-2a luciferase reporter luminescence, overnight; inhibition, % at 18.8 µM; hit rate 56% among 1,800;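 active = mean inhibition across four replicates of at least 40 percent at the single tested concentration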
HIF-1a counter: HIF-1a inhibition counter-screen for HIF-2a hits. shares compounds with HIF-2a inh. MiaPaCa-2 HIF-1a luciferase reporter, desferoxamine, overnight. inhibition, % at 18.8 µM. hit rate 72% among 1,800;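 active = mean inhibition of the reporter signal across four replicates at the single tested dose of 50% or more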
Starred values were filed as active, the others as inactive; / = no result given.

SMILES | Peg3 prom inh | TWEAK-Fn14 inh | HIF-2a inh | KKLEB tox | CF NFkB inh | TROY signal inh | Mdm2 MdmX conf | others
CC(=O)Nc1cc(-c2cccc(C(=O)NCCN(C)C)c2)cn2c(-c3cccc(C(F)(F)F)c3)cnc12 | 99* | -314 | 95* | -30 | -79 | -18 | / | HIF-2a inh conf=1;HIF-1a counter=105*
CC(C)n1c(=O)c2ccccc2n1Cc1cn(Cc2ccccc2)nn1 | -1 | -43 | -5 | -4 | 0 | 8 | /
O=C(O)c1ccc(C=C(c2nc3ccccc3s2)c2nc3ccccc3s2)cc1 | 19 | 47 | 50* | -15 | 30 | 0 | / | HIF-2a inh conf=52*;HIF-1a counter=92*
COc1ccc(Cl)cc1NC(=O)NNC(=O)C(=O)Nc1ccc(F)cc1 | -52 | -37 | -61 | -12 | 1 | -31 | /
COc1cccc(C(=O)NCCN2CCC(n3c(=O)[nH]c4ccccc43)CC2)c1 | / | -10 | -3 | / | / | 5 | /
COc1cc(N2C(=O)C=CC2=O)c(OC)cc1Cl | 106* | 30 | 41* | -2 | 22 | -17 | / | HIF-2a inh conf=80*;HIF-1a counter=0
Fc1cccc(NC(=S)NCc2ccc(Cl)cc2)c1 | -17 | -17 | -7 | 11 | -7 | -3 | /
O=C(Cn1nnc(-c2ccc([N+](=O)[O-])cc2)n1)NNC(=O)c1ccccc1 | 1 | -10 | -2 | -7 | 13 | 8 | /
CCOC(=O)Cc1csc(NC(=S)NC(=O)c2ccc(F)cc2)n1 | 1 | 0 | 86* | -8 | -12 | 9 | / | HIF-2a inh conf=89*;HIF-1a counter=59*
